Test [1] in a line: qHTS profiling of the MIPE4 collection as inhibitors of Plasmodium falciparum (DD2) proliferation (Rep 2) (AID 743346; call rule not given here). The settings on record: P. falciparum Dd2 in erythrocytes, SYBR Green DNA, 72 h; at 28.5 µM unless noted. Summed up:
(§1)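 Parasite DNA was quantified by SYBR Green I fluorescence (ex 485, em 535 nm) after overnight lysis in saponin/Triton buffer at room temperature. Cultures at 0.3% parasitemia and 2.5% hematocrit were first exposed to compound for 72 h at 37 C; signals were normalised to artemisinin (0.29 uM) and vehicle wells.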
On the technique in general: Quantitative high-throughput screening tests each substance at several concentrations.

Test [2] is described as follows: qHTS profiling of the MIPE4 collection as inhibitors of Plasmodium falciparum (HB3) proliferation (AID 743347; call rule not given here;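 also: plate controls were DMSO vehicle wells for no effect and artemisinin wells for full effect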). The settings on record: P. falciparum HB3 in erythrocytes, SYBR Green DNA, 72 h; at 28.5 µM unless noted. Summed up: as §1
Test [3] in a line: High-throughput drug toxicity screening in the BPDCN cell line Gen2.2 (AID 1224824; call rule not given here;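 also: cells exposed to compounds for 48 h before reading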). The note with it: Gen2.2 BPDCN cells; at 45.8 µM (top of the series) unless noted. In short, it runs like this:
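Gen2.2 cells, 500 per well in phenol red-free RPMI with 10% FBS, exposed to compounds 48 h at 37 C, 5% CO2; viability by CellTiter-Glo luminescence. Percent activity scaled to DMSO (100%) and 9.2 uM bortezomib final (0%).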

A short description of test [4]: High-throughput drug toxicity screening in the BPDCN cell line Cal-1 (AID 1224825; call rule not given here). The settings on record: Cal-1 BPDCN cell viability, qHTS; at 45.8 µM (top of the series) unless noted. In short, it runs like this:
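Percent activity derived from CellTiter-Glo luminescence, scaling DMSO to 100% and 9.2 uM final bortezomib to 0%. BPDCN Cal-1 cells (500/well, RPMI plus 10% FBS) incubated with compounds 48 hours at 37C before reading.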

The nature of test [5]: qHTS assay for measurement of the activity of small molecule inhibitors on Zika virus induced Caspase-3 activity in human iPSC derived neural progenitor cells (hNPCs) (AID 1224857). Also: nearly all actives have a fitted effect of over 65% in size. Also: potency is read from the fitted curve at half-maximal effect. In short, it runs like this: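 Percent inhibition of virus-induced caspase-3/7 luminescence (Caspase-Glo), scaled between uninfected cells and Zika-infected cells. hNPCs received compound 1 hr before ZIKV at 2 FFU/cell, with 6 hours infection at 37 C.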

Test [6] can be described thus: qHTS assay for measurement of the activity of small molecule inhibitors on Zika virus induced Caspase-3 activity in human astrocytoma cells (AID 1224859).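 Also: plate controls were ZIKV-infected untreated cells for no effect and uninfected cells for full effect.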 In short, it runs like this:
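Luminescent caspase-3/7 read-out (30 min reagent, room temperature) in human SNB-19 cells infected 6 h with ZIKV (2 FFU/cell) after 1 h compound pre-incubation; Data were normalised to uninfected and infected wells.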

Test [7] is described as follows: qHTS Screen of the MIPE 4.0 Collection Against Ewings Sarcoma (RDES) (AID 1259252). Also: nearly all actives have a fitted effect of over 35% in size. Also: potency is read from the fitted curve at half-maximal effect. Summed up: (§2)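 Cells plated in serum-containing RPMI (5% FBS) and treated with compound dilutions for 48 h. Readout luminescent viability; normalization relied on vehicle (no inhibition) and media-only columns (full inhibition).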
Test [8] in a line: qHTS Screen of the MIPE 4.0 Collection Against Ewings Sarcoma (TC71) (AID 1259253). Also: nearly all actives have a fitted effect of over 40% in size. Also: potency is read from the fitted curve at half-maximal effect. Summed up: as §2
Test [9] is described as follows: qHTS Screen of the MIPE 4.0 Collection Against Ewings Sarcoma (EW8) (AID 1259255). Also: nearly all actives have a fitted effect of over 35% in size. Also: potency is read from the fitted curve at half-maximal effect.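 As to viability: 100% = DMSO-treated cells and 0% = medium-only wells without cells.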 In short, it runs like this: as §2
Test [10] is described as follows: qHTS Screen of the MIPE 4.0 Collection Against Ewings Sarcoma (TC32) (AID 1259256). Also: nearly all actives have a fitted effect of over 45% in size. Also: potency is read from the fitted curve at half-maximal effect. In short, it runs like this: as §2
A short description of test [11]: P-glycoprotein substrates identified in KB-8-5-11 adenocarcinoma cell line, qHTS therapeutic library screen (AID 1346987). Also: nearly all actives have a fitted effect of over 65% in size. Also: potency is read from the fitted curve at half-maximal effect. In short, it runs like this: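 In this qHTS, P-gp-rich KB-8-5-11 cells received library compounds across a concentration range. Viability was quantified by luminescence after 72 h at 37 degree C.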
The nature of test [12]: qHTS assay to identify small molecule inhibitors of chordoma cells - UCH-2 (AID 1259356). Also: potency is read from the fitted curve at half-maximal effect.
Test [13] in a line: Identifying Small Molecule Inhibitors of Pancreatic Cancer Stem Cells (SN12C, Adherent) (AID 1259358).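 Also: potency is read from the fitted curve at half-maximal effect; cell survival measured after 48 h of compound exposure.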 In short, it runs like this:
(§3)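 Pre-formed 14-day tumor spheroids or adherent cells dosed and incubated 48 h, 37C, 5% CO2. Viability assessed by CellTiter-Glo.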

A short description of test [14]: Identifying Small Molecule Inhibitors of Pancreatic Cancer Stem Cells (SN12C, Spheroid) (AID 1259360). Also: potency is read from the fitted curve at half-maximal effect. The note with it: Potency: SN12C spheroid viability. In short, it runs like this: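 Luminescent ATP readout (CellTiter-Glo) quantifies surviving cells after a 48 h drug incubation. Normalization uses DMSO wells as no inhibition and media-only wells as full inhibition; bortezomib served as positive control.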

Test [15] can be described thus: Identifying Small Molecule Inhibitors of Pancreatic Cancer Stem Cells (A278, Adherent) (AID 1259361).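 Also: viability read after 48 h compound exposure; nearly all actives have a fitted effect of over 35% in size.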 In short, it runs like this:
as §3

The nature of test [16]: Identifying Small Molecule Inhibitors of Pancreatic Cancer Stem Cells (Panc1, Adherent) (AID 1259362). Also: potency is read from the fitted curve at half-maximal effect. The settings on record: viability. In short, it runs like this:
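Adherent (2D) versus sphere (3D) formats; spheres generated 14 d in SCM beforehand. Compound transferred by pin tool after 4 h, 48 h incubation, CellTiter-Glo endpoint.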

A short description of test [17]: qHTS assay to identify small molecule inhibitors of chordoma cells - UCH-1 (AID 1259355). Also: % is scaled to controls: 0 for no effect and ±100 for the full control effect; nearly all actives have a fitted effect of over 55% in size. In short, it runs like this:
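800 cells/well, overnight attach; compounds pinned at 15 concs, then auranofin/camptothecin/doxorubicin/rubitecan/topotecan combo added; 48hr 37 C, 5% CO2; CellTiter-Glo, 30min RT, luminescence.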

The nature of test [18]: P-glycoprotein substrates identified in KB-3-1 adenocarcinoma cell line, qHTS therapeutic library screen (AID 1346986). Also: nearly all actives have a fitted effect of over 60% in size. The settings on record: KB-3-1 parental cells viability, CellTiter-Glo, 72 h; at 44.5 µM (top of the series). Summed up:
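Dose-response cytotoxicity, KB-3-1 vs P-gp-high KB-8-5-11, no colchicine in assay medium. Read: CellTiter-Glo at 72 h.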

The structures appear in SMILES notation. “And” between values parts separate entries of the source, which are not always exact repeats. Equal values may be shown once. Records with an inconclusive call do not appear. A structure can be active in one record and inactive in another. The source made the active and inactive calls. Unless noted, calls follow the shape of the dose curve; as a rule, active = well fitted curve in the direction sought with a large enough effect; inconclusive = small, poorly fitted or top-dose-only effect, or another doubt; inactive = no such curve, though single readings can be large; an effect the other way counts as inactive or inconclusive.

Consider `NC(=O)c1ccc2[nH]ccc2c1`, for which the parasite growth, % of control (lower = inhibition) in test [1] was 122%. The molecule also displayed a growth, % of control in [2] of 57.5%. Moreover, the cell viability, % of control (lower = more cytotoxic) in test [3] turned out to be 140%. Further, in [4], the viability (% of control) was 90.6%. Moreover, the Potency result in test [5], in test [6], in test [7], in test [8], in test [9] and in test [10] was “inactive” each time. The Potency entry in [11] was “inactive”.
For `NC(=O)N1c2ccccc2CC(=O)c2ccccc21`, in test [1], the parasite growth, % of control (lower = inhibition) is 187%. In test [2], this molecule registered a growth, % of control of 102%. For the same molecule, the cell viability, % of control (lower = more cytotoxic) in test [3] was 104%. In addition, the viability (% of control) in test [4] is 112%. Moreover, the Potency result in test [5], in test [6], in test [7], in test [8], in test [9] and in test [10] was “inactive” throughout. The Potency result in test [12] and in test [11] was “inactive” throughout.
As for `CC(C)C[C@H](NC(=O)[C@H](CCc1ccccc1)NC(=O)CN1CCOCC1)C(=O)N[C@@H](Cc1ccccc1)C(=O)N[C@@H](CC(C)C)C(=O)[C@@]1(C)CO1`, the parasite growth, % of control (lower = inhibition) in [1] was found to be 9.09%. The growth, % of control in test [2] came out at 6.02%. Besides, in test [3], the cell viability, % of control (lower = more cytotoxic) came out at 5.77%. In test [4], the viability (% of control) stood at 3.67%. In addition, the Potency entry in test [5] and in [6] was “inactive” each time. The Potency in [7] was 18.7 nM (active); in [8], 37.2 nM (active); in [9], 13.2 nM (active); in [10], 14.8 nM (active); in test [13], 37.2 nM (active); in test [14], 37.2 nM (active). Besides, the Potency was 26.4 nM (active) in test [16] and 9.2 µM (active) in [11]. Further, the IC50 (viability decrease) in [15] is 2.3 nM (active).
`Cc1cccc(Nc2ccncc2S(=O)(=O)NC(=O)NC(C)C)c1`: the parasite growth, % of control (lower = inhibition) in test [1] was 125%. Besides, the growth, % of control in test [2] is 95.2%. The cell viability, % of control (lower = more cytotoxic) in [3] was 90.1%. The viability (% of control) in test [4] came to 107%. In addition, the Potency result in [5] is “inactive and 18.7 µM (active)”. The Potency entry in [6], in test [7], in test [8], in [9], in [10] and in test [12] was “inactive” throughout. For the same molecule, the Potency entry in test [11] was “inactive”.
On to `Oc1c(Cl)cc(Cl)c2cccnc12`, for which the parasite growth, % of control (lower = inhibition) in test [1] was 45.4%. The molecule further returned a growth, % of control in test [2] of 347%. The cell viability, % of control (lower = more cytotoxic) in test [3] amounted to 10.5%. In [4], the viability (% of control) was 9.09%. In addition, the Potency entry in [5] and in test [6] was “inactive” in each case. For the same molecule, the Potency in [7] was 13200 nM (active); in test [8] it was 10500 nM (active); in [9], 8330 nM (active); in test [10], 7430 nM (active); in [12] it was 23100 nM (active); in test [11], 1.46 µM (active).
In the case of `Cc1ccnc2c1NC(=O)c1cccnc1N2C1CC1`, the cell viability, % of control (lower = more cytotoxic) in test [3] came out at 1.63%. The viability (% of control) in test [4] was found to be 7.09%. For the same molecule, the Potency result in test [5], in test [6], in test [7], in test [8], in test [9] and in [10] was “inactive” in each case. Further, the Potency result in test [17], in test [12] and in [11] was “inactive” in each case. In addition, the result in [18] was inactive.
For the molecule `CCOc1cc(N)c(Cl)cc1C(=O)NCC1CN(Cc2ccc(F)cc2)CCO1` (stereo not given), the parasite growth, % of control (lower = inhibition) in test [1] came to 178%. The molecule further displayed a growth, % of control in test [2] of 99%. In addition, the cell viability, % of control (lower = more cytotoxic) in test [3] worked out at 376%. Also, in [4], the viability (% of control) turned out to be 98.6%. For the same molecule, the Potency entry in test [5], in [6], in test [8], in test [9], in test [12] and in test [11] was “inactive” in each case.
Regarding `CC(=O)CC(c1ccccc1)c1c(O)c2ccccc2oc1=O` (stereo not given), the cell viability, % of control (lower = more cytotoxic) in test [3] is 66.7%. For the same molecule, in test [4], the viability (% of control) was determined as 60.3%. Besides, the Potency entry in test [5] is “inactive and 23.5 µM (active)”. The Potency entry in test [6], in test [7], in test [9], in test [10], in test [17] and in [12] was “inactive” each time. In addition, the Potency entry in test [11] is “inactive”.
Turning to `COC(=O)Nc1nc2ccc(C(=O)c3ccccc3)cc2[nH]1`, in test [1], the parasite growth, % of control (lower = inhibition) was determined as 71%. The molecule also returned a growth, % of control in test [2] of 84.4%. Moreover, the cell viability, % of control (lower = more cytotoxic) in test [3] amounted to 176%. Also, the viability (% of control) in test [4] amounted to 22%. Besides, the Potency result in test [5], in test [6] and in [12] was “inactive” throughout. For the same molecule, the Potency in test [8] is 1480 nM (active); in test [9], 526 nM (active); in test [10], 418 nM (active); in [11] it was 699 nM (active) and 2.96 µM (active).
